Data taken from the supplement of paper PMC3334620.
Over roughly 33,000 sequences, “E-score (-0.5 to 0.5)” has its median near -0.036; the highest 2% begin near 0.37. Many of the other results were omitted from the sample, so the highest values are more common in it than they were.

Biological target: T1, Yer064c (UniProt P40041)
T1 sequence: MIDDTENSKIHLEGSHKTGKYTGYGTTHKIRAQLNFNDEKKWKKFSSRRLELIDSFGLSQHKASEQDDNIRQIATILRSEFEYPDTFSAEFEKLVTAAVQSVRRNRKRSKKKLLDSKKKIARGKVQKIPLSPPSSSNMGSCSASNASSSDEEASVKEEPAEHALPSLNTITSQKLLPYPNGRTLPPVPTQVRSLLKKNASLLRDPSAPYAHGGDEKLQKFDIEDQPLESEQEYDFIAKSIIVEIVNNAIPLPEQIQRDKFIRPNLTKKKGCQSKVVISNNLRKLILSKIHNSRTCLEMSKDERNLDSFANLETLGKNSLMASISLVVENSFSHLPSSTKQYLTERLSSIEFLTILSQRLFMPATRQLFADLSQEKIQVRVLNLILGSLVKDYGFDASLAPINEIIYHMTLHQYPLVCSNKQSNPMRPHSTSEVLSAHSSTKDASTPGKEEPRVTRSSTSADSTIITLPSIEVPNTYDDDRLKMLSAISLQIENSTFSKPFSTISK
Assay: PBM E-score (8-mer binding enrichment) (E-score (-0.5 to 0.5)); higher = stronger / more preferred TF binding
Conditions: protein concentration: 200 nM; construct: GST-full length
Description: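 Universal 'all 10-mer' protein binding microarrays (Agilent AMADID 015681) probed with GST-tagged S. cerevisiae TFs (full-length or DBD) made by in vitro transcription/translation (PURExpress), about 100-200 nM. Bound TF was detected with fluorescent anti-GST. Each ungapped 8-mer (which stands for itself and its reverse complement) is scored by the PBM enrichment score (E-score), a modified Wilcoxon-Mann-Whitney statistic from -0.5 to +0.5, computed with the Universal PBM Analysis Suite. Scale: above 0.35 generally sequence-specific binding.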

Row | Sequence | PBM E-score
1 | GTGGTTAA | 0.222
2 | TACTCCGA | 0.0904
3 | GGTAGTAA | 0.0578
4 | TAGACTCA | 0.413
5 | ATGATTCC | 0.456
6 | CGAGTCCG | 0.272
7 | AATTTTGT | 0.161
8 | CGACTATC | 0.359
9 | ACTGATTC | 0.319
10 | AGGTGGAC | -0.133
11 | CGGGACCA | -0.208
12 | AGTAGTCA | 0.478
13 | CTTGACCC | -0.164
14 | CGTCGTGC | -0.106
15 | AGAGTCCA | 0.262
16 | GTCAATCA | 0.389
17 | CATCAGCA | -0.143
18 | AATTGACG | -0.178
19 | CAACACAC | 0.0236
20 | AATCACTG | 0.375
21 | CTGACGGA | -0.0463
22 | AAAAGACA | -0.0266
23 | GCGAAAAC | -0.131
24 | ACTCTTAG | 0.198
25 | GGAGTTAC | -0.0565
26 | CCTCACTC | -0.077

Row | Sequence | PBM E-score
27 | GATTCAGC | 0.258
28 | CAGGGGCC | -0.269
29 | AGAGACAG | -0.0696
30 | TAGTCAAA | 0.417
31 | ACACTTTC | -0.0867
32 | ACCAGTCT | 0.0632
33 | GCTCACAA | 0.0192
34 | ACCCCTAA | -0.0884
35 | GGGAGTTA | -0.0443
36 | GGTTTCTA | -0.133
37 | ATTCTCTG | 0.0149
38 | ACTGCGAC | 0.228
39 | AGATTGAT | 0.0609
40 | ATGCTAGA | -0.0387
41 | GAGCGTCA | -0.0316
42 | CAGAAGGA | -0.151
43 | AACTCGTA | -0.019
44 | AAGTCATG | 0.465
45 | CGAAGCCA | 0.0935
46 | GATGAATC | 0.387
47 | GCATTTCC | -0.0262
48 | AGACTACC | 0.354
49 | AGACTCAG | 0.434
50 | CCATTGAC | 0.0546
51 | CCGCCGCA | -0.299
52 | AAGTCACA | 0.414

Row | Sequence | PBM E-score
53 | CGAGAGAC | 0.0137
54 | TAGAATCA | 0.362
55 | AAATTTCC | -0.0423
56 | CTCGGCCC | -0.206
57 | AGAAGAAC | -0.146
58 | CCTTCGCA | -0.293
59 | AGTCTCCC | 0.382
60 | AAAGTCCA | 0.0185
61 | AAAACCCT | -0.047
62 | GGCTATCA | -0.11
63 | CTATAGTA | 0.0624
64 | ACGACTCG | 0.394
65 | CCCGGACG | -0.193
66 | CATGACGA | 0.0513
67 | CCCAGAGG | -0.276
68 | GAAAATAA | 0.133
69 | CAGGCATG | -0.133
70 | ACAAGACT | 0.37
71 | CGGGTGCC | -0.315
72 | TGACTCCA | 0.479
73 | TAGTCGGA | 0.288
74 | CATCAGGA | -0.0161
75 | TGGTCACA | 0.103
76 | AAAGAGTT | 0.219
77 | AATGATTC | 0.464
78 | CACTACCC | 0.00286

Row | Sequence | PBM E-score
79 | ACTCATTG | 0.382
80 | GACTCTGA | 0.392
81 | CCTGGCAC | -0.304
82 | AACTCATT | 0.2
83 | CCATATGA | 0.0961
84 | GAGATGAC | 0.367
85 | ATTAGTGA | 0.219
86 | GATTCCGA | 0.276
87 | GACTACTC | 0.427
88 | ATTCGTGG | 0.186
89 | CACTCCTC | -0.206
90 | GATGATCA | 0.323
91 | AACCGTGT | 0.0249
92 | AGCGGATG | -0.0548
93 | AGTCATGA | 0.485
94 | CATAGTGG | -0.088
95 | GTGAATAA | 0.0323
96 | GCGAGTCC | 0.262
97 | CTTACCGA | -0.0159
98 | TAAAGTTA | 0.106
99 | AATGAGCA | -0.0702
100 | GCTAGTCC | 0.0288
101 | CCTATAGC | -0.178
102 | ATAGTCAG | 0.454
103 | GTGATTAA | 0.452
104 | CACTCGTA | -0.0316

Row | Sequence | PBM E-score
105 | GCATATGA | 0.14
106 | ACTAACCG | 0.163
107 | GAAATCAC | 0.347
108 | CATGAGTA | 0.341
109 | GCCAACCC | -0.343
110 | CGATAGTA | 0.032
111 | CGCGGTAG | -0.0407
112 | CCTCACGA | -0.0431
113 | TGGCGCAA | -0.15
114 | GCCAAGGC | -0.214
115 | CTTGCCGC | -0.264
116 | TAAGACCA | 0.112
117 | ATAGAGTC | 0.371
118 | GAACTAGA | 0.0303
119 | AGCCATTC | 0.0873
120 | AGTCATTA | 0.487
121 | AGTCTTTA | 0.341
122 | GTACAGGA | -0.0544
123 | TCGACTCA | 0.435
124 | ATTAGTAC | 0.205
125 | CGGACTAC | 0.248
126 | TAGGGCCA | -0.307
127 | AGTCGCAC | 0.353
128 | AATTCCCC | -0.128
129 | ATCATGAC | 0.369
130 | CCTTAGTC | 0.41

Row | Sequence | PBM E-score
131 | CTTAATCA | 0.45
132 | AAGAGCCC | -0.196
133 | AGGTGAAA | 0.0659
134 | AGTGACGA | 0.218
135 | AGGATTCC | 0.0611
136 | CACTTTCG | -0.131
137 | CAGTAGTC | 0.403
138 | GCGGTTAC | 0.0193
139 | CTCATCGA | 0.173
140 | ATAAGTCC | 0.161
141 | CAAGAGTC | 0.434
142 | GGCGGCCC | -0.0657
143 | GCCCTAGA | -0.316
144 | AGTGACCG | -0.22
145 | AATGAGTC | 0.485
146 | CACTAATA | 0.134
147 | CATCACAC | 0.0825
148 | CCCTTGAA | -0.0587
149 | CGCCGAAA | -0.059
150 | AGACTTAA | 0.195
151 | AGGCGACC | -0.191
152 | CATCGGCC | -0.0369
153 | CGTCATTA | -0.0609
154 | GTTCAGAA | 0.00278
155 | ATAGGACG | -0.178
156 | AATCATTA | 0.397

Row | Sequence | PBM E-score
157 | TACGTCAA | -0.153
158 | ACCCACCC | 0.111
159 | GATGAGTA | 0.429
160 | TGAGGAAA | -0.0935
161 | GATCATGC | 0.134
162 | CCGCCTAC | -0.132
163 | ATGACTAG | 0.48
164 | AGTCACAA | 0.46
165 | GGCTAGAA | 0.00723
166 | AGTTTTGC | 0.0632
167 | AATCGACT | 0.258
168 | GGTCAGGA | -0.138
169 | CAGGACTA | 0.262
170 | AGTCTTAA | 0.387
171 | TACAGTAA | 0.128
172 | ACGACTCT | 0.404
173 | CCGACTAA | 0.358
174 | CATGAATA | 0.178
175 | ATGCGGCG | -0.174
176 | AATATATC | -0.0361
177 | CACTACGC | -0.197
